Laboratory results as given in PubChem BioAssay AID1159580 (chemical genetic matrix, 2015).
Values joined by “and” are separate entries in the source; they are usually repeats but may differ in a detail not shown here. Equal values may be shown once. In all, about 5,500 compounds went through this assay and about 2,000 (36%) were called active. Inconclusive results (about 18%) are left out. No stated cut-off is given here; in the data, active means normalized growth mostly below about 0.91 (no sharp cut-off); inconclusive means no clear call, values can overlap the other calls; inactive means mostly above about 0.92. The list shows a part of the results.

Test: chemical genetic growth profiling, strain panel (AID 1159580);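 further: tested at 20 µM; growth read once vehicle control cultures reached saturation at 30 °C; 1 = growth at the plate median or of vehicle wells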
Settings: S. cerevisiae deletion strains, growth OD

Measured: normalized growth

Cn1c(=O)c2[nH]cnc2n(C)c1=O
inactive: locus YAL013W, strain DEP1, stronger effect = lower value 0.996 | locus YAL021C, strain ccr4, stronger effect = lower value 1.03 | locus YAL026C, strain drs2, stronger effect = lower value 1.03 | locus YAL030W, strain snc1, stronger effect = lower value 1.02 | locus YAL040C, strain CLN3, stronger effect = lower value 0.999 | locus YBL061C, strain skt5, stronger effect = lower value 1.02 | locus YBR009C, strain hhf1, stronger effect = lower value 1 | locus YBR021W, strain FUR4, stronger effect = lower value 0.968 | locus YBR023C, strain chs3, stronger effect = lower value 1.04 | locus YBR171W, strain sec66, stronger effect = lower value 1.04 | locus YBR229C, strain ROT2, stronger effect = lower value 0.983 | locus YBR231C, strain swc5, stronger effect = lower value 1.02 | locus YBR279W, strain paf1, stronger effect = lower value 1.02 | locus YCL011C, strain gbp2, stronger effect = lower value 1.02 | locus YCL016C, strain dcc1, stronger effect = lower value 1.04 | locus YCL029C, strain bik1, stronger effect = lower value 0.966 | locus YCL061C, strain MRC1 (second series), stronger effect = lower value 1 | locus YCL069W, strain vba3, stronger effect = lower value 1 | locus YCR088W, strain abp1, stronger effect = lower value 1.02 | locus YDL005C, strain med2, stronger effect = lower value 1.02 | locus YDL035C, strain GPR1, stronger effect = lower value 0.996 | locus YDL040C, strain nat1, stronger effect = lower value 1.02 | locus YDL074C, strain BRE1, stronger effect = lower value 1.02 | locus YDL101C, strain DUN1, stronger effect = lower value 0.985 | locus YDL134C, strain PPH21, stronger effect = lower value 0.985 | locus YDL185W, strain tfp1, stronger effect = lower value 0.979 | locus YDL192W, strain arf1, stronger effect = lower value 0.964 | locus YDR001C, strain nth1, stronger effect = lower value 1.01 | locus YDR069C, strain doa4, stronger effect = lower value 1.02 | locus YDR101C, strain arx1, stronger effect = lower value 0.975 | locus YDR137W, strain rgp1, stronger effect = lower value 1.04 | locus YDR150W, strain NUM1, stronger effect = lower value 0.99 | locus YDR159W, strain sac3, stronger effect = lower value 0.982 | locus YDR162C, strain NBP2, stronger effect = lower value 1.01 | locus YDR195W, strain ref2 1.01 | locus YDR297W, strain sur2, stronger effect = lower value 1.03 | locus YDR318W, strain mcm21, stronger effect = lower value 0.976 | locus YDR334W, strain swr1, stronger effect = lower value 1.02 | locus YDR335W, strain msn5, stronger effect = lower value 1.04 | locus YDR388W, stronger effect = lower value 0.975 | locus YDR392W, strain spt3, stronger effect = lower value 1.05 | locus YDR502C, strain sam2, stronger effect = lower value 1 | locus YEL003W, strain gim4, stronger effect = lower value 0.997 | locus YEL037C, strain rad23, stronger effect = lower value 1.02 | locus YEL061C, strain CIN8 (second series), stronger effect = lower value 1.02 | locus YEL061C, strain CIN8, stronger effect = lower value 0.989 | locus YER002W, strain NOP16, stronger effect = lower value 0.993 | locus YER015W, strain faa2, stronger effect = lower value 1.02 | locus YER016W, strain bim1, stronger effect = lower value 1.02 | locus YER110C, stronger effect = lower value 0.978 | locus YER111C, strain swi4, stronger effect = lower value 1 | locus YER155C, strain BEM2 (second series), stronger effect = lower value 1.02 | locus YER155C, strain BEM2, stronger effect = lower value 0.992 | locus YER167W, strain BCK2, stronger effect = lower value 0.988 | locus YFR010W, strain ubp6, stronger effect = lower value 0.99 | locus YGL078C, strain dbp3, stronger effect = lower value 0.987 | locus YGL086W, strain mad1, stronger effect = lower value 0.989 | locus YGL167C, strain pmr1, stronger effect = lower value 1.02 | locus YGL173C, strain kem1, stronger effect = lower value 1.02 | locus YGL227W, strain vid30, stronger effect = lower value 1.01 | locus YGL240W, strain doc1, stronger effect = lower value 1.02 | locus YGL248W, strain PDE1, stronger effect = lower value 0.99 | locus YGL253W, strain hxk2, stronger effect = lower value 1.03 | locus YGR078C, strain PAC10, stronger effect = lower value 0.992 | locus YGR135W, strain pre9, stronger effect = lower value 0.976 | locus YGR229C, strain SMI1, stronger effect = lower value 1.03 | locus YGR252W, strain gcn5, stronger effect = lower value 1.05 | locus YHR013C, strain ard1, stronger effect = lower value 1.05 | locus YHR027C, strain rpn1, stronger effect = lower value 1.02 | locus YHR030C, strain SLT2, stronger effect = lower value 0.984 and 0.992 | locus YHR079C, strain IRE1 (second series), stronger effect = lower value 0.965 | locus YHR079C, strain IRE1, stronger effect = lower value 0.988 | locus YHR094C, strain hxt1, stronger effect = lower value 0.985 | locus YHR129C, strain ARP1, stronger effect = lower value 0.995 | locus YHR142W, strain chs7, stronger effect = lower value 1.05 | locus YHR200W, strain rpn10, stronger effect = lower value 0.979 | locus YIL066C, strain RNR3, stronger effect = lower value 0.989 | locus YIL073C, strain SPO22, stronger effect = lower value 0.94 | locus YIL125W, strain kgd1, stronger effect = lower value 0.983 | locus YIR030C, strain dcg1, stronger effect = lower value 0.97 | locus YJL092W, strain hpr5, stronger effect = lower value 1.01 | locus YJL095W, strain BCK1 (second series), stronger effect = lower value 1.03 | locus YJL095W, strain BCK1, stronger effect = lower value 1.01 and 0.99 | locus YJL115W, strain asf1, stronger effect = lower value 1.03 | locus YJL129C, strain trk1, stronger effect = lower value 1.04 | locus YJL134W, strain LCB3, stronger effect = lower value 0.989 | locus YJL154C, strain vps35, stronger effect = lower value 1.01 | locus YJL164C, strain tpk1, stronger effect = lower value 1.01 | locus YJL166W, strain qcr8, stronger effect = lower value 1.02 | locus YJL168C, strain set2, stronger effect = lower value 0.978 | locus YJL187C, strain SWE1 (second series), stronger effect = lower value 0.984 | locus YJL187C, strain SWE1, stronger effect = lower value 1 | locus YJR043C, strain POL32, stronger effect = lower value 0.997
